{
  "source": "PubChem BioAssay (NCATS)",
  "note": "Records with an inconclusive call do not appear. A number with no mark means an inactive call. The call rests on the fitted dose curve; in most records, active means well fitted inhibition curve with a large enough effect; inconclusive means small, poorly fitted or top-dose-only effect; inactive means no such curve, though single readings can be large or run the other way.",
  "data": [
    {"molecular_target": "Retinaldehyde dehydrogenase 3 (Homo sapiens) (UniProt P47895)", "assay": "qHTS for Inhibitors of the Aldehyde Dehydrogenase Family (ALDH1A3) Primary screen (AID 2061315);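 further: plate controls were DMSO vehicle for no effect and reference inhibitor for full effect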", "conditions": "ALDH inhibition qHTS; series mostly up to 56 µM; activity change, negative = inhibition: at the top concentration", "values": [
      {"smiles": "CC/C=C\\CC1C(=O)C=CC1(CCCCC1CCC(=O)O1)OC(C)=O", "note": "(stereo not drawn)", "activity change, negative = inhibition": "2.21%"},
      {"smiles": "CC(=O)OC1C(O)C(C)=C(CCC(C)CC(=O)O)C2(C)CCCC(C)(C)C12", "note": "(stereo not drawn)", "activity change, negative = inhibition": "0.718%"},
      {"smiles": "COc1cc2c(c(OC)c1O)C(c1ccc(O)cc1)C1C(=O)OC3C(COC(=O)C1=C2)OC(CO)(OC1OC(COC(=O)/C=C/c2ccc(OC4OC(C)C(O)C(O)C4O)cc2)C(O)C(O)C1O)C3O", "note": "(stereo not drawn)", "activity change, negative = inhibition": "-16.6% [at 16.9 µM]"},
      {"smiles": "COC1OC(O)C2(CCC3(O2)C(C)CC2OC(=O)C4(C)CCCC3(C)C24)C1O", "note": "(stereo not drawn)", "activity change, negative = inhibition": "-13.2%"},
      {"smiles": "C=C1[C@H](OC(C)=O)[C@H]2[C@@H](OC(C)=O)[C@](C)(OC(C)=O)C[C@]2(OC(C)=O)C(=O)[C@H](C)/C=C/C(C)(C)C(=O)[C@H](OC(=O)C(C)C)[C@H]1OC(C)=O", "activity change, negative = inhibition": "1.41% [at 16.9 µM]"},
      {"smiles": "C=C[C@H]1[C@H](O[C@@H]2O[C@H](CO)[C@@H](O)[C@H](O)[C@H]2O)OC=C(C(=O)OC)[C@H]1C/C=C(/C=O)[C@@H]1C(C(=O)OC)=CO[C@@H](O[C@@H]2O[C@H](CO)[C@@H](O)[C@H](O)[C@H]2O)[C@@H]1C=C", "activity change, negative = inhibition": "-5.26% [at 16.9 µM]"},
      {"smiles": "Cc1cc(F)ccc1-c1nc(NCCN=C(N)NC#N)nc2c1ccc(=O)n2-c1c(F)cccc1F", "activity change, negative = inhibition": "2.57%"},
      {"smiles": "CC(=O)O[C@@H]1[C@H](O[C@@H]2O[C@H](CO)[C@@H](O)[C@H](O)[C@H]2O)[C@@H](O[C@@H]2O[C@@H](C)[C@H](O)[C@@H](O[C@@H]3O[C@H](CO)[C@@H](O)[C@H](O)[C@H]3O)[C@H]2O)[C@H](OC(=O)C23CCC4(C)C(=CCC5C6(C)CC(O)C(O[C@@H]7O[C@H](C(=O)O)[C@@H](O)[C@H](O)[C@H]7O)C(C)(C(=O)O)C6CCC54C)C2CC(C)(C)CC3O)O[C@@H]1C", "note": "(stereo partly drawn)", "activity change, negative = inhibition": "-5.68% [at 11.2 µM]"}
    ]}
  ]
}
